From PubChem BioAssay
Calls of active or inactive are those of the source. Unless noted, how the calls were made is not given here.

Tests used:
[1] = tested on: Wnt5a (protein binding on small-molecule microarray); assay: small molecules binding Wnt5a protein – biophysical, small-molecule microarray, 635/667 nm fluorescence, primary screen (AID 1142); conditions: 635 nm fluorescence, higher = more signal;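 further: fluorescence read at 667 nm with signal to noise per printed feature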
[2] = ATP-based viability of Huh7 replicon cells – cell-based, CellTiter-Glo luminescence, basal, 48 h, cytotoxicity control for HCV replication inhibitor project, primary screen (AID 1143); conditions: higher = more signal, called active from +8 up or from −8 down;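 further: Huh7 hepatoma cells carrying a hepatitis C replication reporter with no stimulus; test concentration not given here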
[3] = Pseudomonas biofilm growth suppression – PAO1 strain, BacTiter-Glo luminescence, LB-PBS, primary screen (AID 1144); conditions: P. aeruginosa PAO1 biofilm, 12 h, higher = more signal
[4] = basal CRE-LacZ reporter activity in PC12 – cell-based, unstimulated, primary screen (AID 1145); conditions: no forskolin, luminescence, 4.5 h, higher = more signal, called active from +8 up or from −8 down
[5] = forskolin-driven CRE-LacZ activity in PC12 – cell-based, CRE-LacZ reporter, forskolin-stimulated, primary screen (AID 1146); conditions: luminescence, 4.5 h, higher = more signal, called active from +8 up or from −8 down;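 further: PC12 cells with 6xCRE LacZ reporter stimulated by forskolin 10 µM; beta-galactosidase reporter signal reflecting CREB driven transcription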
[6] = target: Streptavidin (Streptomyces avidinii) (UniProt P22629); assay: compounds binding control protein streptavidin – biophysical, small-molecule microarray, 635/667 nm fluorescence, artefact control for SMM compound annotation, primary screen (AID 1147); conditions: higher = more signal;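 further: signal reflects streptavidin binding to arrayed compounds as a control protein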
Sequence of Streptavidin (Streptomyces avidinii) (P22629 whole entry, looked up): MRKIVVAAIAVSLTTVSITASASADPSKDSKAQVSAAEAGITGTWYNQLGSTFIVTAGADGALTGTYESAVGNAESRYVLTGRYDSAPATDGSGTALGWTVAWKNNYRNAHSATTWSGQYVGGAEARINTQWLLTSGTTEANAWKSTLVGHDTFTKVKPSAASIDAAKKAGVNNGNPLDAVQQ

[7] = probe aInhba binding on compound microarray – biochemical, small-molecule microarray, 635/667 nm fluorescence, primary screen (AID 1148); conditions: higher = more signal;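 further: score merges 667nm spot fluorescence with signal-to-noise for antibody binding to printed compounds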
Torsin-1A (Homo sapiens) [8] = target: Torsin-1A (Homo sapiens) (UniProt O14656); assay: TOR1A wild-type binding on microarray – cell lysate, small-molecule microarray, lysate, 635/667 nm, primary screen (AID 1149); conditions: COS7 hTOR1A-WT lysate, 635 nm fluorescence, higher = more signal
Sequence of Torsin-1A (Homo sapiens) (O14656 whole entry, looked up): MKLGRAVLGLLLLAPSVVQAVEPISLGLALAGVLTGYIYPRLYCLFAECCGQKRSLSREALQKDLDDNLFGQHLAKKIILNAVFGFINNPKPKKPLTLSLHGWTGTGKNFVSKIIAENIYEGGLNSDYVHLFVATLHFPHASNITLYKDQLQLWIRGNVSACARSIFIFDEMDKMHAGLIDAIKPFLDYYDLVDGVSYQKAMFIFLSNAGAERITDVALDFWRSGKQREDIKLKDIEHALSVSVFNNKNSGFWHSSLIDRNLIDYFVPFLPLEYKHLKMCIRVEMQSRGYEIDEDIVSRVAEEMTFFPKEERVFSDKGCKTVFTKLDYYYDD

Torsin-1A (Homo sapiens) [9] = target: Torsin-1A (Homo sapiens) (UniProt O14656); assay: torsin A mutant lysate binding on microarrays – cell lysate, small-molecule microarray, COS7 lysate, 635/667 nm fluorescence, primary screen (AID 1150); conditions: COS7 hTOR1A mutant lysate, 635 nm fluorescence, higher = more signal;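 further: score pools 667 nm emission and signal to noise measuring lysate protein binding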
[10] = tested on: Sonic hedgehog protein (Shh); assay: Sonic hedgehog microarray binding compounds – biochemical, small-molecule microarray, 635/667 nm fluorescence, primary screen (AID 1151); conditions: 635 nm fluorescence, higher = more signal;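 further: Shh protein binding to compounds spotted on small-molecule microarray slides; score combines spot fluorescence intensity with signal-to-noise across triplicate slides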
[11] = optical density shifts of acrAB sulA E. coli – strain DRC41, OD650, 48 h, E. coli filamentation inducer project, primary screen (AID 1152); conditions: higher = more signal, called active from +8 up or from −8 down;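 further: E. coli MC1000 strain DRC41 lacking acrAB efflux pump and sulA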
[12] = probe aLefty1 binding on compound microarray – biochemical, small-molecule microarray, 635/667 nm fluorescence, primary screen (AID 1153); conditions: higher = more signal;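 further: score merges spot fluorescence with signal-to-noise ratio from the scanned slide images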
[13] = plasmodial surface anion channel blockers, osmotic lysis – cell-based, P. falciparum Indochina, OD700, 1 h, primary screen (AID 1154); conditions: P. falciparum Indochina infected RBC osmotic lysis, higher = more signal, called active from +8 up or from −8 down
[14] = plasmodial surface anion channel blockers, osmotic lysis – cell-based, P. falciparum Indochina, OD700, 2 h, primary screen (AID 1155);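 further: lysis reports solute entry through the parasite surface anion channel PSAC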; conditions: P. falciparum Indochina infected erythrocytes, higher = more signal, called active from +8 up or from −8 down
[15] = changes in parasitized red cell lysis, either direction – P. falciparum Indochina, OD700, 3 h, PSAC antagonist project, primary screen (AID 1156); conditions: P. falciparum-infected erythrocytes, osmotic lysis, higher = more signal, called active from +8 up or from −8 down
[16] = plasmodial surface anion channel blockers, osmotic lysis – cell-based, P. falciparum Indochina, OD700, 18 h, primary screen (AID 1157); conditions: P. falciparum Indochina infected erythrocytes, osmotic lysis OD700, 18 h; higher = more signal, called active from +8 up or from −8 down
[17] = S6 kinase pathway phospho-S6 level changes – cell-based, A549, cytoblot, luminescence, serum-stimulated, primary screen (AID 1158); conditions: 5 h, higher = more signal;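 further: serum-stimulated A549 lung adenocarcinoma cells; signal is phosphorylated S6 detected by cytoblot immunostaining with HRP secondary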
[18] = target: NADPH oxidase 2 (Homo sapiens) (UniProt P04839); assay: compounds shifting NOX2 Amplex Red fluorescence – cell-based, HEK293-NOX2, PMA-stimulated, NOX inhibitor project, primary screen (AID 1159); conditions: 45 min, higher = more signal, called active from +8 up or from −8 down; further: test concentration not given here
Sequence of NADPH oxidase 2 (Homo sapiens) (P04839 whole entry, looked up): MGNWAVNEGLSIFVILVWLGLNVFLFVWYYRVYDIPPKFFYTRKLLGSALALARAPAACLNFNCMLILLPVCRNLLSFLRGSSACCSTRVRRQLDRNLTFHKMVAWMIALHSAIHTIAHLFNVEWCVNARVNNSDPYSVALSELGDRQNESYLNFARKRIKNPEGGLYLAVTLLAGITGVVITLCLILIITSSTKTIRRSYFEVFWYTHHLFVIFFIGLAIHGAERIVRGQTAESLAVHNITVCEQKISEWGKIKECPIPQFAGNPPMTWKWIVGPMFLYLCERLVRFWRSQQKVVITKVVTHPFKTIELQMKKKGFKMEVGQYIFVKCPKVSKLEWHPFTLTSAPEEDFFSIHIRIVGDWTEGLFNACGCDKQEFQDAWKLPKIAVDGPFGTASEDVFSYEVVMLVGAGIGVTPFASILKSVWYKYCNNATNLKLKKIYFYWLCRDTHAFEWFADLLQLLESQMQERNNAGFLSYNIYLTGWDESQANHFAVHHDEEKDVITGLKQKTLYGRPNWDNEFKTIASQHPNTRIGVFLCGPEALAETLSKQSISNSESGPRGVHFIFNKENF

[19] = target: NADPH oxidase 4 (Homo sapiens) (UniProt Q9NPH5); assay: compounds shifting NOX4 Amplex Red fluorescence – cell-based, HEK293-NOX4, tetracycline-induced, NOX inhibitor project, primary screen (AID 1160); conditions: HEK293-NOX4, Amplex Red H2O2 fluorescence, 45 min; higher = more signal, called active from +8 up or from −8 down
Sequence of NADPH oxidase 4 (Homo sapiens) (Q9NPH5 whole entry, looked up): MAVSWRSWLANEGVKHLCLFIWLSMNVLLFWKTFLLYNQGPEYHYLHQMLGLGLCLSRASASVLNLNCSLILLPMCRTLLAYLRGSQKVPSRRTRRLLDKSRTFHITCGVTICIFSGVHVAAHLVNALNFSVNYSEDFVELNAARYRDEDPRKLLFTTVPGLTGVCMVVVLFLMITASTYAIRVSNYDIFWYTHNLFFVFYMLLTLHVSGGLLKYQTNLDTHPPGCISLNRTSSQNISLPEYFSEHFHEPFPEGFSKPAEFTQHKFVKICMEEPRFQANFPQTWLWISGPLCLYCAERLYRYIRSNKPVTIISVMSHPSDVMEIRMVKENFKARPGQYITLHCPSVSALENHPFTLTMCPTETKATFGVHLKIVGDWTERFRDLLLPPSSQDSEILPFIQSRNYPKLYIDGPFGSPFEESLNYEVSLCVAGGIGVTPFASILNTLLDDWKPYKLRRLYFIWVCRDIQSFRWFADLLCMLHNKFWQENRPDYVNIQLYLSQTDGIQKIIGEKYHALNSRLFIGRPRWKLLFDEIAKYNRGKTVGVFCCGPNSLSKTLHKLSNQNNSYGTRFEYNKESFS

[20] = target: NADPH oxidase 5 (Homo sapiens) (UniProt Q96PH1); assay: compounds shifting NOX5 Amplex Red fluorescence – cell-based, HEK293-NOX5, NOX inhibitor project, primary screen (AID 1161); conditions: HEK293-NOX5, ionomycin, 45 min, higher = more signal
Sequence of NADPH oxidase 5 (Homo sapiens) (Q96PH1 whole entry, looked up): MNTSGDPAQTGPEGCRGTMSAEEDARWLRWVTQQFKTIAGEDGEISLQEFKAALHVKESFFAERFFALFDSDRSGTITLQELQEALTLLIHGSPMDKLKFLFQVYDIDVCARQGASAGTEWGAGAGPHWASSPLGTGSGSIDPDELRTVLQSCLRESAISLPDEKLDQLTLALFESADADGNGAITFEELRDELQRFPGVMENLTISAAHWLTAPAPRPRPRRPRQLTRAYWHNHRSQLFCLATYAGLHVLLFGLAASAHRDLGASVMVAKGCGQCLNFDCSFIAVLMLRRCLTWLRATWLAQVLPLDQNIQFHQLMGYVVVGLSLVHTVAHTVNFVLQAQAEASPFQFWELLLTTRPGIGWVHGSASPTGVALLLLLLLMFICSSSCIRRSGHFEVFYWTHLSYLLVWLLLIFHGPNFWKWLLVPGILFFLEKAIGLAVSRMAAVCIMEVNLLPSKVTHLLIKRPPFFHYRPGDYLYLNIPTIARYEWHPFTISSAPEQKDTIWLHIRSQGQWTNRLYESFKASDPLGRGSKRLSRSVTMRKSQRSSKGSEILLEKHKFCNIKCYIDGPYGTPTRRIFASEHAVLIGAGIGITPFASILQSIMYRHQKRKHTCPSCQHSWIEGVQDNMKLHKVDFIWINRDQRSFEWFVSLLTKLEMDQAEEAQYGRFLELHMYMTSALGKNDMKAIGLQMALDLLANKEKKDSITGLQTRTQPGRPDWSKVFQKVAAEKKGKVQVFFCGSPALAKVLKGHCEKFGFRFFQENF

SMILES	composite z-score [1]	z-score [2]	z-score [3]	z-score [4]	z-score [5]	composite z-score [6]	composite z-score [7]	composite z-score (Torsin-1A (Homo sapiens) [8])	composite z-score (Torsin-1A (Homo sapiens) [9])	composite z-score [10]	z-score [11]	composite z-score [12]	z-score [13]	z-score [14]	z-score [15]	z-score [16]	z-score [17]	z-score [18]	z-score [19]	z-score [20]
COCCCN1C(=O)[C@@]2(c3ccc([N+](=O)[O-])cc3)CC(=O)N(CC34CC5CC(CC(C5)C3)C4)[C@@H]2c2ccc(CO)cc21	-0.15	-0.636 (inactive)	-0.453 (inactive)	-1.32 (inactive)	-0.556 (inactive)	0.135	-0.138	-0.323	-0.0458	0.791	0.172 (inactive)	-0.298	-0.409 (inactive)	0.28 (inactive)	1.48 (inactive)	0.0583 (inactive)	0.261	0.307 (inactive)	0.183 (inactive)	0.482
CC1=C([C@H](O)CCc2ccccc2)[C@H](CO)n2c(=O)n(-c3ccccc3)c(=O)n2C1	-0.0682	-1.13 (inactive)	-1.21 (inactive)	0.399 (inactive)	0.0978 (inactive)	-0.141	-0.202	0.217	-0.485	0.359	2.91 (inactive)	-0.06	1.44 (inactive)	-0.657 (inactive)	-0.237 (inactive)	-1.48 (inactive)	1.77	-0.53 (inactive)	-0.429 (inactive)	0.218
COCCCNC(=O)[C@@]1(CCC(=O)OC(C)(C)C)COC(c2ccc(OCCCO)cc2)=N1	0.23	-1.7 (inactive)	-0.126 (inactive)	0.195 (inactive)	0.706 (inactive)	0.905	0.204	0.589	1.4	-0.98	0.42 (inactive)	0.205	23.6 (active)	4.91 (inactive)	0.873 (inactive)	0.766 (inactive)	-0.169	-2.51 (inactive)	0.195 (inactive)	-0.0784
C=CCC(OC(C)=O)[C@@H]1[C@@H](N(Cc2cc3ccccc3o2)C(=O)Cc2ccc(OC)cc2)c2cc(OCCCO)ccc2N1C(=O)c1ccc2ccccc2n1 (stereo not given in full)	-0.124	-1.03 (inactive)	0.267 (inactive)	4.52 (inactive)	-0.24 (inactive)	0.229	-0.0103	0.135	-0.136	0.0685	0.697 (inactive)	0.231	2.75 (inactive)	0.567 (inactive)	0.867 (inactive)	0.186 (inactive)	0.856	0.226 (inactive)	-1.14 (inactive)	1.52
CO[C@H]1O[C@H](CO)[C@@H](OC(=O)Nc2ccccc2)[C@H](OC(=O)Nc2ccccc2)[C@H]1OC(=O)Nc1ccccc1	0.664	-4.39 (inactive)	-1.41 (inactive)	1.04 (inactive)	-2.64 (inactive)	0.0545	0.0343	-0.196	1.07	0.78	0.492 (inactive)	0.264	4.11 (inactive)	1.04 (inactive)	0.406 (inactive)	0.912 (inactive)	0.22	-7.66 (inactive)	-1.15 (inactive)	-2.32
COc1ccc(C#Cc2ccc3c(c2)[C@]2(C(=O)N3)[C@H](C(=O)O)[C@H]3C(=O)O[C@H](c4ccccc4)[C@H](c4ccccc4)N3[C@@H]2c2ccccc2OCCO)cc1	0.119	-5.87 (inactive)	-1.75 (inactive)	1.43 (inactive)	4.81 (inactive)	0.904	-0.413	0.65	0.643	1.63	0.987 (inactive)	-0.707	-0.357 (inactive)	-0.566 (inactive)	-10.3 (active)	-2.29 (inactive)	1.56	2.09 (inactive)	-0.415 (inactive)	-2.32
COCCOC(=O)N1C(=O)[C@@]2(c3cc(C#CCC(C(=O)OC)C(=O)OC)ccc31)[C@H](C(=O)Nc1nc3ccccc3s1)[C@H]1C(=O)O[C@H](c3ccccc3)[C@H](c3ccccc3)N1[C@@H]2c1ccc(OCCO)cc1	0.555	-0.835 (inactive)	-0.00208 (inactive)	1.71 (inactive)	0.323 (inactive)	0.532	0.79	1.07	0.596	2.23	0.836 (inactive)	0.529	5.5 (inactive)	1.77 (inactive)	0.832 (inactive)	1.39 (inactive)	-0.265	1.75 (inactive)	1.03 (inactive)	1.33
COC(=O)[C@@]1(Cc2ccccc2)N=C(c2ccc(OCCCO)cc2)O[C@H]1c1ccccc1CN=[N+]=[N-]	0.289	-5.03 (inactive)	-0.621 (inactive)	-0.435 (inactive)	-1.97 (inactive)	-0.12	0.0227	0.009	0.668	1.88	1.11 (inactive)	0.313	23 (active)	7.26 (inactive)	-0.202 (inactive)	2.21 (inactive)	0.239	-6.02 (inactive)	-0.914 (inactive)	-3.31
Cc1ccccc1C(O)C1C=CC2C(=O)N(c3ccccc3)C(=O)C2N1Nc1ccccc1 (stereo not given)	0.719	-0.383 (inactive)	-1.18 (inactive)	0.0501 (inactive)	0.0163 (inactive)	1.65	0.182	-0.241	0.191	0.442	-0.29 (inactive)	0.271	20.1 (active)	3.73 (inactive)	0.214 (inactive)	1.59 (inactive)	-0.495	-1.85 (inactive)	-2.96 (inactive)	-2.44
